High-throughput results: PubChem, The Scripps Research Institute Molecular Screening Center
TTR transcr act = increases transthyretin transcription. SH-SY5Y TTR promoter Gaussia luciferase, luminescence; 100% = recombinant luciferase protein wells. activation, % at 16.7 µM. hit rate 1.3% among 92,000. AID 1117267;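 active means activation above the mean of all tested compounds plus 3 SD, cut at about 9.5% in these data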;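 further: cells exposed to compounds for one day before reading; 0% = median of all test compound wells on the plate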
HuH7 TTR inh = decreases TTR transcription in HuH7 cells in activator counter-screen; shares compounds with TTR transcr act; HuH7 TTR promoter-Gaussia luciferase reporter, luminescence; inhibition, % at 16.7 µM; hit rate 4% among 1,100;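 active means average inhibition above the solvent-only control wells' mean plus 3 SD, cut at about 15% in these data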;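 further: 0% = cells with DMSO only and 100% = cells with inhibitor control FD; inhibitors lower well luminescence so higher value means more inhibition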
TTR up confirm = confirmation of human transthyretin transcription activators | SHSY5Y TTR promoter Gaussia luciferase, luminescence; 100% = purified Lucia enzyme wells, no cells | shares compounds with TTR transcr act | activation, % at 16.7 µM | 1,100 tested, under 10 active;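 active means mean activation above a set limit taken from the earlier primary screen, cut at about 11% in these data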;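 further: 0% = DMSO-treated cells and 100% = recombinant Lucia luciferase without cells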
* = called active by the depositor. Shown is part of a subset that was picked to be rich in hits.

SMILES	TTR transcr act	others
CCOCCOC(=O)COC(=O)c1ccccc1NC(=O)c1ccccc1	12*	HuH7 TTR inh=-12;TTR up confirm=1
CC(C)C[C@H](NC1(C(=O)NCCc2c[nH]c3ccccc23)CCC1)C(=O)NCCCc1ccccc1	-2
Nc1nc(Nc2cccc(F)c2)nc(N2CCOCC2)c1[N+](=O)[O-]	12*	HuH7 TTR inh=-9;TTR up confirm=-1
O=C(CCCSc1nc2ccccc2[nH]1)Nc1ccccc1	0
N#Cc1c(-c2ccc(Cl)cc2)ccnc1N1CCOCC1	-1
Cc1ccc(C)c(SCC(=O)NNC(=O)c2csc(N3CCOCC3)n2)c1	31*	HuH7 TTR inh=-14;TTR up confirm=-1
O=C1C(Cl)=C(NCCCN2CCOCC2)C(=O)N1CCc1ccccc1	69*	HuH7 TTR inh=-3;TTR up confirm=-1
Cc1cccc(Cn2cc(COC(=O)N3CCOCC3)nn2)c1	-1
CCS(=O)(=O)Nc1ccc2c(c1)C(=O)N(C)[C@@H]1CC[C@H](CC(=O)NCCCN3CCOCC3)O[C@H]1CO2	-1
COc1ccc(C(=O)NCc2nnc(SCC(=O)Nc3ccc4c(c3)OCO4)o2)cc1	3
COP(=O)(O)C(Cc1ccccc1)NC(=O)OCc1ccccc1 (stereo not drawn)	0
CCOC(=O)c1sc(N(Cc2ccccc2)C(=O)COC(=O)c2ccccc2O)nc1C	13*	HuH7 TTR inh=-14;TTR up confirm=1
C#CCOCCOCCOCCNc1nc(N2CCN(C(=O)[C@H](CCC(=O)O)n3cc([C@@H](N)CC(N)=O)nn3)CC2)nc(N2CCN(C(=O)[C@H](CCC(=O)O)n3cc([C@@H](N)CC(N)=O)nn3)CC2)n1	0
COc1cccc(CN2CCNC(=O)C2CC(=O)NC2CCCCCCC2)c1 (stereo not drawn)	-2
C=C(C)C1CCC(C)=C1CC(C)(C)/C=N\n1cnnc1 (stereo not drawn)	2
C[C@H]1[C@@H](OC(=O)Nc2ccccc2F)CC[C@@]23CCCN2C(=O)CCC[C@@H]13	2
CCCN(CC(=O)Nc1ccccc1C)C(=O)Cc1cccs1	4
OCC1(CO)CCCC(CO)(CO)C1O	3
O=C(O)c1cc([N+](=O)[O-])ccc1-c1ccc([N+](=O)[O-])cc1C(=O)O	0
COc1ccccc1CNC(=O)c1ccc2c(=O)n(CC3CCCO3)c(=S)[nH]c2c1 (stereo not drawn)	1
CC(C)CNC(=O)CSc1nnc2ccccn12	11*	HuH7 TTR inh=-4;TTR up confirm=12*
CCN(CC)S(=O)(=O)c1ccc(NS(=O)(=O)c2cccc(C)c2)cc1	10*
COC(=O)[C@]12C[C@H](CC(=O)N3CCN(C(=O)C4CC4)CC3)C(=O)N(CCc3ccc(OC)c(OC)c3)C1=C[C@H](C(C)C)O[C@@H]2C1CC1	6
CCCCC(=O)Nc1ccc(NC(=O)CCCC)nc1	0
Cn1c(SCCN2CCCCC2)nnc1-c1ccccc1Br	14*	HuH7 TTR inh=-7;TTR up confirm=0
SMILES	TTR transcr act	others
CN(C)C(CNC(=S)Nc1ccc(F)cc1)c1cccnc1 (stereo not drawn)	1
COC(=O)[C@]12C[C@H](CC(=O)NCC34CC5CC(CC(C5)C3)C4)C(=O)N(CCC3=CCCCC3)C1=C[C@H](C1CCCC1)O[C@@H]2C	1
CCCCNS(=O)(=O)CC1NCCc2ccccc21 (stereo not drawn)	-1
Cn1c2ccccc2c(=O)c2c(=O)n(Cc3ccccc3)c(-c3ccc(F)cc3)nc21	-1
O=[N+]([O-])c1ccc2nc(COCc3nc4ccccc4[nH]3)[nH]c2c1	8
CC1CN(C2CCCCC2)C(=S)NC1=O (stereo not drawn)	2
Cc1cc(N2CCN(C)CC2)nc2ccc(NC(=S)NCCN3CCc4ccccc4C3)cc12	-1
COC(=O)[C@@]12CCCCC=C1N(CCc1ccc(Cl)cc1)C(=O)[C@H]2CC(=O)NCCCCc1ccccc1	-2
CC(C)NC(=O)N(C)C[C@H]1Oc2c(NC(=O)Nc3ccccc3)cccc2C(=O)N([C@H](C)CO)C[C@@H]1C	4
COc1ccc(C2c3ccccc3NC3C2C(=O)N(Cc2ccc(OC)cc2OC)[C@H]3Cc2ccccc2)cc1 (stereo partly drawn)	0
CCCCn1nc2cc(C(=O)NCCc3cccs3)ccc2c1OCC	-4
Cn1nc(C(=O)NC2CCC(O)CC2)c2ccccc2c1=O (stereo not drawn)	0
C=CCN1C(=O)[C@H](CC(=O)NCc2cccc3ccccc23)[C@@]2(C(=O)OCC)CCCC=C12	1
C=CCN(Cc1ccc2c(c1)OCO2)C(C#CCCCC)C(C)C (stereo not drawn)	1
CCn1c(SCC(=O)Nc2nc(-c3ccccc3)cs2)nnc1-c1ccccc1O	-6
CN(Cc1ccccc1)C(=O)OCc1cn(Cc2cccc(F)c2)nn1	-2
